Laboratory results taken from PubChem BioAssay AID1845 (The Scripps Research Institute Molecular Screening Center, 2009).
In all, about 290,000 compounds went through this assay and about 490 (0.17%) were called active. For the sample, actives were picked, then their nearest neighbours and some compounds at random. Values without a mark were called inactive. No stated cut-off is given here; in the data, active means inhibition above about 37%; inactive means the rest.

Test: DNA intercalator displacement agents – biochemical, FID fluorescence, artefact control for HCV NS3 helicase inhibitor project, primary screen (AID 1845);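 further: 0% = vehicle and 100% = reference compound; higher means more ethidium bromide displaced from hairpin DNA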
Details: DNA fluorescent intercalator displacement, at 7.9 µM, stronger effect = higher value

Row | SMILES | inhibition
1 | Cc1c2cnn(CC(=O)NCc3ccccn3)c(=O)c2c(C)n1Cc1ccc(Cl)cc1 | -39%
2 | CCN(CC(=O)Nc1ccccc1OC)C(=O)Cn1cnc2ccccc2c1=O | -5.22%
3 | CC1CC(C)CN(S(=O)(=O)c2cccc3nonc23)C1 (stereo unspecified) | -7.76%
4 | COc1ccc(N2CCN(S(=O)(=O)c3cc(Br)cnc3N)CC2)cc1 | -2.88%
5 | Cc1ccc(Nc2c3c(nc4ccccc24)CCC3)cc1 | 6.54%
6 | CCCCCCc1cc2cc(-c3nnc(-c4cccc(OC)c4)o3)c(=O)oc2cc1O | 0.28%
7 | COc1ccc(N2CCN(CCNC(=O)Nc3cc(Cl)ccc3Cl)CC2)cc1 | 21%
8 | Cc1ccc(C(C(=O)NCC2CCCO2)N(C(=O)c2snc(C(N)=O)c2N)c2ccc(C(C)C)cc2)o1 (stereo unspecified) | -41%
9 | CN1CCN(S(=O)(=O)c2cccc(C(=O)Nc3cccc(S(N)(=O)=O)c3)c2)CC1 | 12.4%
10 | Cc1cccc(OCC(O)Cn2c(=N)n(CCN3CCOCC3)c3ccccc32)c1 (stereo unspecified) | 18.2%
11 | COC(=O)C1(C)NC(c2ccc(F)cc2)C2C(=O)N(c3ccccc3)C(=O)C21 (stereo unspecified) | 0.11%
12 | c1ccc2cc3c(NCCN4CCOCC4)ccnc3cc2c1 | 63.9% (active)
13 | CCc1c(C)c2ccc(OC3CCCCC3=O)cc2oc1=O (stereo unspecified) | -19.1%
14 | CCC1OC(c2ccc([N+](=O)[O-])cc2)=Nc2ccccc21 (stereo unspecified) | 0.06%
15 | C#CCOCCOCCOCCNc1nc(N2CCN(C(=O)C(Cc3ccc(O)cc3)n3cc(C(N)CC(C)C)nn3)CC2)nc(N2CCN(C(=O)C(Cc3ccc(O)cc3)n3cc(C(N)C(C)CC)nn3)CC2)n1 (stereo unspecified) | 46.3% (active)
16 | CC(=O)c1ccc(NC(=O)c2sc3nc4n(c(=O)c3c2C)CCCCC4)cc1 | -25.9%
17 | COCCCN1C(=O)C(=O)/C(=C(/O)c2ccc(S(=O)(=O)N3CCOCC3)cc2)C1c1ccc(F)cc1 (stereo unspecified) | -50.7%
18 | C#CCOCCOCCOCCNc1nc(N2CCN(C(=O)[C@H](Cc3ccc(O)cc3)n3cc(C(N)CC(C)C)nn3)CC2)nc(N2CCN(C(=O)[C@H](CCC(=O)O)n3cc(C(N)[C@H](C)CC)nn3)CC2)n1 (stereo partly specified) | 17.7%
19 | CCn1c(=O)c(C(=O)NCc2ccc3c(c2)OCO3)c(O)c2ccccc21 | -4.83%

Row | SMILES | inhibition
20 | COc1ccc2cc(C(=O)C3CCCN(C(=O)c4sc(C)nc4C)C3)ccc2c1 (stereo unspecified) | -47.1%
21 | Cc1cc(C)n(CCNS(=O)(=O)c2ccc(Cl)cc2)n1 | -8.78%
22 | CCCNC(=O)c1ccc(N2CCC3(CC2)CC(c2ccc(Cl)cc2)=NO3)c([N+](=O)[O-])c1 | -20%
23 | COc1ccccc1/C=N/Nc1nc(C)c(C(C)=O)s1 | -19.2%
24 | CCN(CC)CCCNC(=O)Cn1cnc2sc(C)c(S(=O)(=O)N3CCN(c4ncccn4)CC3)c2c1=O | 26.1%
25 | CCC(C)(C)NC(=O)C(c1cccc(OC)c1OC)N(CC(C)C)C(=O)CCC(=O)Nc1cc(C)on1 (stereo unspecified) | -44.5%
26 | Cc1cc(C)c2c(Cn3ccnc3)cc(=O)oc2c1 | -1.43%
27 | Cc1ccc(C(C)C)c(OCCSc2nc3ccccc3n2CC(=O)O)c1 | -11.6%
28 | Cc1cc(=O)oc2c3c(cc(OCC(=O)NCCC(=O)N[C@@H](C)C(=O)O)c12)OC(C)(C)CC3 | -35.5%
29 | Cc1cnc(C)c(N2CCN(C(=O)C3CCC(=O)N(CCc4cccc(F)c4)C3)CC2)n1 (stereo unspecified) | -38.6%
30 | C=CCOc1ccc(/C=C/C(=O)OCC(=O)NC2CCCCCC2)cc1 | -19.4%
31 | CCN(CC)c1ccc(NC(=O)CN2CCN(c3ccccn3)CC2)cc1 | -17.6%
32 | COc1ccccc1NC(=O)CCC(=O)OC(C)C(=O)c1ccccc1 (stereo unspecified) | -17.2%
33 | CCOC(=O)C(NS(=O)(=O)c1ccc(C)cc1)(C(F)(F)F)P(=O)(OCC(C)C)OCC(C)C (stereo unspecified) | -11.5%
34 | NS(=O)(=O)c1ccc2nc(NC(=O)CS(=O)(=O)c3ccc(F)cc3)sc2c1 | -3.98%
35 | Cc1ccc(S(=O)(=O)NC2CCCCCC2)cc1C(N)=O | -7.28%
36 | Cc1ccccc1C(=O)N1CCN(c2ccc(NC(=O)c3cccs3)cc2)CC1 | -49.5%
37 | CC[n+]1cc(C)ccc1/C=C/c1ccc(N(C)C)cc1 | -33.2%
38 | O=C(N/N=C/c1cccc(Br)c1)c1ccc(N2CCCC2=O)cc1 | -27.4%

Row | SMILES | inhibition
39 | O=C(NCCN1CCOCC1)c1ccc2c(c1)ncn2C1CCCC1 | -5.28%
40 | CCCc1cc(=O)oc2c(C)c(OCC(=O)Nc3ccccn3)ccc12 | -23.4%
41 | CCOc1ccc(C(O)Cn2c(=N)n(CCN3CCCCC3)c3ccccc32)cc1 (stereo unspecified) | 40.9% (active)
42 | Clc1cc(NC2CCCCC2)ncn1 | -15.2%
43 | O=C(Cn1c(NCCO)nc2ccccc21)c1ccc(Cl)cc1Cl | 8.95%
44 | COc1ccc(CSc2nnnn2-c2ccc(O)cc2)cc1F | -6.37%
45 | C/C(=N\Nc1cccc(C(=O)O)c1)c1ccc2c(c1)Nc1ccccc1S2 | -16.1%
46 | Cc1cc(C)c2nc(SCCC#N)nc(C)c2c1 | -17%
47 | Cc1ccoc1C(=O)Nc1cccc(Oc2ccccc2)c1 | -5.38%
48 | COc1ccc(-c2noc(C(C)NS(=O)(=O)c3ccc(NC(C)=O)cc3)n2)cc1 (stereo unspecified) | -8%
49 | OCCNc1nc(Nc2ccc(Cl)c(Cl)c2)nc2ccccc12 | 40.6% (active)
50 | O=C(NCC(=O)N1CCN(c2ccccc2O)CC1)c1ccc2ccccc2c1 | -38.7%
51 | Cn1ccc(=Nc2ccc(NC(=O)c3ccc(N=c4ccn(C)c5ccc([N+](=O)[O-])cc45)cc3)cc2)cc1 | 99% (active)
52 | O=C1c2ccccc2C(=O)c2c1cccc2N1CCN(CCO)CC1 | 53.2% (active)
53 | CCOC(OCC)c1ccc(/C=C\c2nccc(N)n2)cc1 | -11.1%
54 | O=C(Nc1ccc(C(=O)N2CCCCC2)cc1)c1cccc([N+](=O)[O-])c1 | -20.2%
55 | CC(=O)c1sc(N/N=C/c2ccc(C(C)C)cc2)nc1C | 4.61%
56 | CCc1ccc(C(CNc2nc(C(F)(F)F)nc3ccccc23)N(C)C)cc1 (stereo unspecified) | 39.5% (active)
